This is an account of results in PubChem BioAssay (Tox21).

Records with an inconclusive call do not appear. A call without a number means that no potency is given here. The source made the active and inactive calls. Calls come from the whole dose curve; as a rule, active = well fitted cell-killing curve with a large enough effect in the repeat runs; inconclusive = weak or mixed curves; inactive = flat fitted curve, though single readings scatter.

The nature of the experiment: qHTS RealTime-Glo MT Cell Viability Assay in HepG2 cells - 32 hour (AID 1224877). Note: nearly all actives have a fitted effect of over 55% in size. The note with it: RealTime-Glo luminescence; series mostly up to 76.8 µM. An excerpt: U.S. Tox21 Program National Center for Advancing Translational Sciences [NCATS] NIH Chemical Genomics Center [NCGC] U.S. Environmental Protection Agency [EPA] National Institutes of Environmental Health Sciences [NIEHS] National Toxicology Program [NTP] U.S. Food and Drug Administration [FDA] Tox21 Assay Overview: Measure of cell viability is critical in the cell-base assay. Analysis of cell viability is necessary for the characterization of cell responses to cytotoxic drugs and environmental stress. A RealTime-Glo MT Cell Viability Assay to monitor cell viability in real time of continues cell culture during 40 hours of compound treatment was used to screen Tox21 10K library compounds in HepG2 cells. The RealTime-Glo MT Cell Viability Assay is a nonlytic, homogeneous, bioluminescent method to measure cell viability in real time using a simple, plate-based method. The assay involves adding NanoLuc luciferase and a cell-permeant prosubstrate to cells in culture. Viable cells reduce the proprietary prosubstrate to generate a substrate for NanoLuc luciferase. This substrate diffuses from cells into the surrounding culture medium, where it is rapidly used by the NanoLuc Enzyme to produce a luminescent signal. The signal correlates with the number of viable cells, making the assay well suited for cytotoxicity studies.
Tox21 Assay Protocol Summary: The mixture of HepG2 cell suspension and reagents were dispensed at 600cells/6 ul/well in 1536-well tissue culture treated black solid bottom plates using a Multidrop dispenser. After the assay plates were incubated at a 37 C/5% CO2 incubator for 5 hours, 23 nL of compounds dissolved in DMSO, positive and negative controls was transferred to the assay plate by a pintool work station. The plates were incubated at 37 C for 40 hours. The luminescence intensity were measured at 0h, 8h, 16h, 24h, 32h and 40h time points using ViewLux plate reader during compound treatment.
On the technique in general: In qHTS, concentration-response curves come from the screen itself.
With `O=C(NC(O)C(Cl)(Cl)Cl)NC(O)C(Cl)(Cl)Cl` (stereo not given), the Potency result is “inactive”. For `O=C1CC(=O)NC(=O)N1`, the Potency entry was “inactive”. In the case of `CCOC(=O)N(C)N=O`, the Potency result was “inactive”. The result for `O=C/C=C/c1ccco1` reads “inactive”; that for `C=C1C[C@@H]2[C@H](CC[C@]3(C)C(=O)CC[C@@H]23)[C@@]2(C)C=CC(=O)C=C12`, “inactive”; that for `CC(C)(C)NC[C@H](O)c1ccc(O)cc1Cl`, “inactive”. The result for `CCOC(=O)COc1ccc(Cl)cc1Cl` reads “inactive”; that for `O=[N+]([O-])CCO`, “inactive”.

`CC(C)(C)C(=O)C(Cl)Cl`: the Potency entry is “inactive”.

For `CNC(=O)Oc1cc(C)c(N(C)C)c(C)c1`, the Potency entry is “inactive”. In the case of `[O-][Br+2]([O-])O`, the Potency entry was “inactive”.

For `ClCOCCl`, the Potency result was “inactive”. The result for `CCC(C(N)=O)N1CCCC1=O` (stereo not given) reads “inactive”; that for `CC(C)c1ccc(O)cc1`, “inactive”. Regarding `Cc1ccc(Cl)c(O)c1`, the Potency result is “inactive”. The result for `OCC(Cl)CCl` (stereo not given) reads “inactive”; that for `CC[C@H](O)C(C[C@H](C)N(C)C)(c1ccccc1)c1ccccc1`, “inactive”. The result for `CCCOC(=O)c1cncn1C(C)c1ccccc1` (stereo not given) reads “inactive”. As for `O=C(Cl)C(Cl)Cl`, the Potency entry is “inactive”.

`NC(=O)CS(=O)C(c1ccccc1)c1ccccc1` (stereo not given): the Potency entry was “inactive”. As to `COP(=O)(OC)O/C(C)=C/C(=O)N(C)C`, the Potency entry was “inactive”. On to `CS(=O)(=O)Cl`, for which the Potency result was “inactive”. Consider `CNC(=O)Oc1ccccc1C(C)C`, for which the Potency result is “inactive”. The result for `CC(=NC#N)N(C)Cc1ccc(Cl)nc1` reads “inactive”; that for `CCN1CCCC1CNC(=O)C(O)(c1ccccc1)c1ccccc1` (stereo not given), “inactive”; that for `CC(C)NCC(O)c1ccc([N+](=O)[O-])cc1` (stereo not given), “inactive”. Regarding `COC1=CC(=O)O[C@@H](/C=C/c2ccccc2)C1`, the Potency entry is “inactive”.

Turning to `CCN[C@@H](C)Cc1ccccc1`, the Potency entry was “inactive”. The entry for `COP(=O)(O)OC` is “inactive”. Turning to `CN(CCO)CCO`, the Potency result was “inactive”. On to `Nc1c(Cl)c(F)nc(OCC(=O)O)c1Cl`, for which the Potency entry is “inactive”. As for `CCCCOC(C)=O`, the Potency result is “inactive”. For `COc1ccc2c(C(=O)c3ccc(Cl)cc3)c(C)n(CC(=O)O)c2c1`, the Potency result was “inactive”.

Regarding `C=C1CC[C@@]2(O)[C@H]3Cc4ccc(O)c5c4[C@@]2(CCN3CC2CC2)[C@H]1O5`, the Potency result is “inactive”. On to `CC[C@@H](CO)NC(=O)[C@@H]1C=C2c3cccc4c3c(cn4C)C[C@H]2N(C)C1`, for which the Potency result was “inactive”. On to `NC1(c2ccccc2)CCCCC1`, for which the Potency entry was “inactive”.

Consider `C[C@H](N)C(=O)c1ccccc1`, for which the Potency entry is “inactive”. The entry for `CC(C)(O)C(Cl)(Cl)Cl` is “inactive”; for `CCN(CC)CCOC(=O)C(O)(c1ccccc1)c1ccccc1` it is “inactive”; for `CS(=O)(=O)c1ccc(C(=O)C2C(=O)CCCC2=O)c(Cl)c1COCC(F)(F)F` it is “inactive”.
